# The list is not random: actives were taken first. Their share in the collection is about 2.4%.
# SENP7 inh = blocks the human protease SENP7; recombinant SENP7, Z-RLRGG-aminoluciferin luminescence, 40 min; inhibition, % at 5 µM; actives 1.5% (n = 330,000); AID 434973;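 active means inhibition above about 50% at the single test dose, limit read from the data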;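 further: plate controls were DMSO with enzyme for no effect and no enzyme buffer wells for full effect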
# Target sequence (Q9BQF6 706-1050 limits assumed): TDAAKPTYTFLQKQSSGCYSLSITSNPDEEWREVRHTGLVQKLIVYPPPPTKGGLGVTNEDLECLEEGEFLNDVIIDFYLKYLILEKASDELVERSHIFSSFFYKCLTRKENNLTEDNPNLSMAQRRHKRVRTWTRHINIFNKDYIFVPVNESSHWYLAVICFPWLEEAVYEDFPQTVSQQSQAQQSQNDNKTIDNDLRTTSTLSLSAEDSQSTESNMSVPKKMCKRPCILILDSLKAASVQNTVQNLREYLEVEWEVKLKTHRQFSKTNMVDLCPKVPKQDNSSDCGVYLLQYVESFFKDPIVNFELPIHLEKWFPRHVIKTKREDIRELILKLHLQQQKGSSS
# SENP8 block-1 = inhibitors of human SENP8 protease; AID 602440; inhibition, % at 20 µM; actives 0.64% (n = 360,000); Q96LD8; recombinant SENP8, Nedd8 substrate fluorescence; in the data active means inhibition mostly above about 40%, no sharp cut-off; inactive means mostly below about 27%
# Target sequence (Q96LD8 whole entry, looked up): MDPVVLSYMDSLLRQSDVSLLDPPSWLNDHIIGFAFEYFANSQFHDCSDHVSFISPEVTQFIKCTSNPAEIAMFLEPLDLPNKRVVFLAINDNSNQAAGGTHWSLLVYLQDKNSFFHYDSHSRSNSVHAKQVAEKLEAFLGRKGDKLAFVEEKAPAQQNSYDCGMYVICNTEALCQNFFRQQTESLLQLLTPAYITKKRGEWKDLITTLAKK
# Platelet DG rel = modulates dense granule release in human platelets; human platelet-rich plasma, SFLLRN dense granule ATP release, luminescence; inhibition, %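 (compounds screened at 7.5 µM in platelet-rich plasma)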; actives 0.22% (n = 300,000); AID 1663;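 active means mean replicate score, as percent of positive control, at or above 50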
# SENP6 inh = SENP6 protease inhibition; Recombinant SENP6 catalytic domain, aminoluciferin luminescence; inhibition, % at 10 µM; actives 1.8% (n = 330,000); AID 2599;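 active means inhibition above about 50% at the single tested dose, limit read from the data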;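 further: plate controls were DMSO wells with enzyme for no effect and DMSO wells lacking enzyme for full effect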
# SENP8 block-2 = blocks the human protease SENP8; Q96LD8; purified SENP8, Z-RLRGG-aminoluciferin cleavage, luminescence; inhibition, % at 10 µM; actives 1.2% (n = 330,000); AID 2540; in the data active means inhibition above about 50%
# SENP8 confirm = confirmation of human SENP8 protease inhibitors; inhibition, % at 12.5 µM; Recombinant SENP8, Z-RLRGG-aminoluciferin luminescence, 60 min; actives 40% (n = 6,200); shares compounds with SENP7 inh; AID 488912;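 active means mean inhibition across replicates above about 50%, limit read from the data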
# SENP6 confirm = human SENP6 inhibition, confirmed. shares compounds with SENP7 inh. recombinant SENP6, Z-RLRGG-aminoluciferin luminescence. inhibition, % at 12.5 µM. actives 58% (n = 6,200). AID 488915
# SENP7 confirm = human SENP7 inhibition, confirmed. shares compounds with SENP7 inh. recombinant SENP7, Z-RLRGG-aminoluciferin luminescence, 40 min. inhibition, % at 12.5 µM. actives 69% (n = 6,200)
# Casp3 SENP sel = inhibits human caspase-3 in SENP selectivity test | shares compounds with SENP7 inh | purified caspase-3, Z-DEVD-aminoluciferin luminescence, 60 min | inhibition, % at 12.5 µM | actives 60% (n = 6,200) | AID 488918;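 active means mean inhibition above about 50%, limit read from the data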;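 further: plate controls were enzyme with DMSO for no effect and wells without caspase-3 for full effect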
# SENP luc ctr = interferes with luciferase luminescence in SENP counter-screen; actives 39% (n = 6,200); Pre-incubated SENP8/Z-RLRGG-aminoluciferin, luciferase luminescence interference; inhibition, % at 12.5 µM; shares compounds with SENP7 inh;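 active means mean inhibition above about 50% when retested at one dose, limit read from the data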;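 further: plate controls were DMSO wells with completed reaction for no effect and substrate without enzyme for full effect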
# An asterisk follows results filed as active; i = inactive; x = not tested or not shown.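 How the source made its calls, unless noted: active means mean inhibition above about 50% in the one-dose retest (limit read from the data); inactive means the rest.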
SMILES,SENP7 inh,SENP8 block-1,Platelet DG rel,SENP6 inh,SENP8 block-2,SENP8 confirm,SENP6 confirm,SENP7 confirm,Casp3 SENP sel,SENP luc ctr
Cc1cc(C)c(S(=O)(=O)Nc2ccccc2C(=O)N2CCOCC2)c(C)c1,2,5,-9,-7,-7,x,x,x,x,x
c1ccc(-c2noc(-c3cccc4ccccc34)n2)cc1,49,-396,9,31,11,x,x,x,x,x
Cc1ccc(NC(=O)Nc2nc3ccc(S(C)(=O)=O)cc3s2)cc1,12,-47,x,-18,-7,x,x,x,x,x
COc1cc(Cl)c(NC2=CC(=O)C(=O)c3ccccc32)c(OC)c1,60*,i,x,-12,75*,1,90*,74*,8,0
COc1ccc(CCNC(=O)C2CC(=O)N(C3CCCCC3)C2)cc1OC (configuration not stated),-2,5,-3,7,1,x,x,x,x,x
O=C(O)c1ccc(-c2noc(-c3ccccc3F)n2)cc1,99*,7,69*,99*,96*,100*,101*,104*,100*,95*
Cn1cccc1C(=O)NCc1ccc(Cl)cc1,2,6,13,-7,-4,x,x,x,x,x
CC(=O)N(C)c1ccc(NC(=O)Nc2ccccc2C)cc1,58*,16,14,63*,33,40,41,79*,83*,63*
Nc1c(-c2cccs2)cnc2c(-c3ccc(F)cc3)cnn12,69*,-284,-4,50*,28,8,34,48,42,9
CC(=O)Oc1ccc(C(=O)Nc2ccc(S(=O)(=O)N3CCOCC3)cc2)cc1,-4,13,-1,-4,-6,x,x,x,x,x
CCOC(=O)CNC(=O)c1sc(NC(=O)c2ccccc2F)nc1C,88*,-13,1,77*,70*,-5,75*,94*,92*,79*
CCOc1cc(C2C3=C(CC(C)(C)CC3=O)N(CCOC)C3=C2C(=O)CC(C)(C)C3)ccc1O,-9,-171,1,-15,-6,x,x,x,x,x
CN(C)S(=O)(=O)c1ccc2nc(NC(=O)c3cccs3)sc2c1,55*,-237,12,73*,40,77*,74*,90*,72*,76*
C=C(C)[C@H]1CC=C(C)/C(=N/NC(=O)CNc2ccccc2OC)C1,-2,8,13,5,-10,x,x,x,x,x
CS/C(N)=N/C(=S)Nc1cccc(Cl)c1,21,22,-13,58*,5,72*,68*,88*,57*,76*
O=C(Nc1ccc2c(c1)OCCO2)c1ccc(Cl)c(Cl)c1,67*,16,2,77*,59*,53*,55*,93*,51*,26
O=C(O)c1ccc(-c2nc3ccccc3s2)o1,78*,-363,9,91*,77*,87*,84*,92*,61*,82*
Cc1cc(Br)cn2c(Cc3cccc(F)c3)c(-c3ccc(C#N)cc3)nc12,x,-74,x,x,x,x,x,x,x,x
CC(=O)c1ccc(OCc2cc(=O)n3ccsc3n2)cc1,2,-11,8,7,-14,x,x,x,x,x
CCOC(=O)c1ccc(Nc2ncccc2[N+](=O)[O-])cc1,83*,40,5,24,34,32,39,48,57*,6
O=C(NCCSc1ccccc1)c1ccc(Br)cc1,47,15,-2,68*,27,52*,49,76*,45,15
Cc1ccc(C)c(Nc2nc(N)c3ccccc3n2)c1,49,-119,14,58*,46,27,30,75*,65*,44
Cc1ccc(C(=O)c2c3ccc(N)cc3nn2CCC(N)=O)cc1,21,-72,2,57*,26,14,29,-5,0,-3
Cc1ccccc1NC(=O)Nc1ccc2c(c1)OCO2,96*,6,30,91*,79*,23,74*,25,92*,2
O=C(c1cc(-c2ccccc2Cl)on1)N1CCCC1,63*,9,-3,72*,57*,9,64*,90*,78*,66*
SMILES,SENP7 inh,SENP8 block-1,Platelet DG rel,SENP6 inh,SENP8 block-2,SENP8 confirm,SENP6 confirm,SENP7 confirm,Casp3 SENP sel,SENP luc ctr
CCCc1nc(-c2ccc(-c3ccc(F)cc3)cc2)no1,57*,13,-7,52*,6,14,16,20,28,13
Oc1c(/C=N/c2ccccn2)sc2ccccc12,95*,-58,86*,98*,95*,96*,97*,102*,96*,13
COc1cc(/C=C2\SC(=S)N(CC(=O)O)C2=O)ccc1OC(=O)c1ccco1,1,24,2,3,-14,x,x,x,x,x
c1ccc2c(c1)oc1c(Nc3ccc4c(c3)OCO4)ncnc12,59*,-187,1,13,13,-9,4,10,19,7
CCCN1C=CC(=C2C(=O)c3ccccc3C2=O)C=C1,93*,21,64*,95*,90*,93*,98*,102*,98*,60*
CC(=O)Nc1cc2ccccc2oc1=O,-2,-62,-4,-24,-11,x,x,x,x,x
c1c2c(cc3sc(N4CCOCC4)nc13)OCCO2,94*,11,57*,94*,89*,89*,93*,100*,96*,57*
C/C(=N\OC(=O)c1ccccc1F)c1nccs1,79*,16,-1,79*,-6,60*,53*,92*,6,33
CCOC(=O)c1sc(NC(=O)/C=C/c2c(F)cccc2Cl)nc1C,2,-332,8,4,3,x,x,x,x,x
CCOC(=O)c1ccn(CSc2c(F)c(F)cc(F)c2F)n1,-12,-1,x,-4,3,x,x,x,x,x
CC(C)c1cccc(C(C)C)c1NC(=O)CN1C(=O)NC2(CCCCCCC2)C1=O,-5,4,x,-14,12,x,x,x,x,x
Cc1ccc(SCCC(=O)Nc2ccccc2Br)cc1,38,5,1,58*,39,49,44,78*,48,51*
N/C(=N\OCc1ccccc1)c1nonc1N,69*,22,33,61*,55*,62*,61*,89*,83*,72*
